Screening data deposited in PubChem BioAssay by National Center for Advancing Translational Sciences (NCATS).
TDP1 cell CPT: growth inhibition of DT40 Tdp1-/-;hTDP1 cells with camptothecin (screen for TDP1 inhibitors); chicken DT40 Tdp1-/-;hTDP1 cells + 20 nM CPT, ATP luminescence, 48 h; AID 686979; Potency, µM (doses to about 46.2 µM), for the others: top-dose activity change, negative = growth inhibition, hits mostly inhibitors; 420,000 compounds, 12% hits; also: potency is read from the fitted curve at half-maximal effect; % is scaled to controls: 0 for no effect and ±100 for the full control effect; nearly all actives have a fitted effect of over 55% in size
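Chicken DT40 Tdp1-/- cells stably complemented with human TDP1 were seeded at 400 cells/well in medium containing 20 nM camptothecin, exposed to pin-transferred compounds, and grown at 37 °C for at least 48 hr. Viability was read as ATP luminescence.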
TDP1 cell noCPT: qHTS for Inhibitors of human tyrosyl-DNA phosphodiesterase 1 (TDP1): qHTS in cells in absence of CPT. DT40 Tdp1-/- hTDP1 cells, no CPT, ATP luminescence, 48 h. Potency, µM (highest dose often 46.2 µM), for inactives: top-dose activity change, negative = growth inhibition, actives largely listed as inhibitors. 420,000 compounds, 15% hits. AID 686978, 2013; also: potency is read from the fitted curve at half-maximal effect; % is scaled to controls: 0 for no effect and ±100 for the full control effect; nearly all actives have a fitted effect of over 55% in size
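Growth kinetics read by CellTiter-Glo luminescence after ≥48 hr at 37 °C. Cells: DT40 Tdp1-/- stably carrying human TDP1, 400 per well, compound exposure in the absence of CPT (DMSO vehicle).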
IL1B secr inh: blocks inflammasome-driven IL-1 beta release | 360,000 compounds, 4.7% hits | activity change, % at 57.5 µM | THP-1 LPS/ATP IL-1B secretion, AlphaLISA, 16 h; active compounds read low; in the data active = activity change below about -50%; inconclusive = mostly about -30% to -49%; also: % is scaled to controls: 0 for no effect and ±100 for the full control effect
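Secreted IL-1B measured by AlphaLISA bead assay after 16 h compound exposure of THP-1 cells; compounds (final up to 57.5 uM) added 1 h before LPS (250 ng/mL) and ATP (1.25 mM) stimulation; lower signal means less secretion.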
TDP1 inh: inhibitors of human tyrosyl-DNA phosphodiesterase TDP1. Q9NUW8. recombinant TDP1, AlphaScreen DNA substrate cleavage. Potency, µM (top dose mostly 130 µM), inactives show at the highest dose activity change, negative = inhibition, usual class: inhibitors. 350,000 compounds, 0.28% hits. AID 485290; also: potency is read from the fitted curve at half-maximal effect; % is scaled to controls: 0 for no effect and ±100 for the full control effect; nearly all actives have a fitted effect of over 40% in size
Target sequence (Q9NUW8 whole entry, looked up): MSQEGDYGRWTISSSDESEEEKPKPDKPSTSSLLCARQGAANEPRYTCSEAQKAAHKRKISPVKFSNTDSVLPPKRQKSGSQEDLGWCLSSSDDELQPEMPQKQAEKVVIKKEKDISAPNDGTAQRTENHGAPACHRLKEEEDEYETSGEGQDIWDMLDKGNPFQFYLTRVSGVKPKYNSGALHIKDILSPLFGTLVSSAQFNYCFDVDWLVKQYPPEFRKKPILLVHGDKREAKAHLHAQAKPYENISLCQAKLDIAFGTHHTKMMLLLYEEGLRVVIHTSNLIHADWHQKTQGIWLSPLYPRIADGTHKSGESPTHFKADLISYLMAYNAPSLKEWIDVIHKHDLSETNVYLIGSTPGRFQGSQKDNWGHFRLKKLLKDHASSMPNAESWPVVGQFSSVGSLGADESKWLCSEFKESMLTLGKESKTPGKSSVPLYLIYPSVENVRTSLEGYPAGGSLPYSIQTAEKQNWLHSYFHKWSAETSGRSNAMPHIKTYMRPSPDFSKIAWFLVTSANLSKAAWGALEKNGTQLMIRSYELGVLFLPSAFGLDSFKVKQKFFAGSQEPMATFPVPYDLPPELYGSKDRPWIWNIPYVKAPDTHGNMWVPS
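Compounds were preincubated with Tdp1 (1 nM final) for 15 min at room temperature before substrate (15 nM final) started a 5 min reaction; beads (10 ug/ml final) were then added for 10 min before AlphaScreen detection.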
TGFb inhibitor: TGF-b pathway inhibition; Potency, µM (titrated, usually from 46.1 µM), for the others: at the top dose activity, negative = inhibition, usual class: inhibitors; HepG2 CAGA-GFP TGF-b/SMAD3 reporter, GFP fluorescence, 18 h; TGF-beta stimulated, 500 pg/mL final; 410,000 compounds, 1.2% hits; AID 588855; also: potency is read from the fitted curve at half-maximal effect; % is scaled to controls: 0 for no effect and ±100 for the full control effect; nearly all actives have a fitted effect of over 65% in size
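Cell-based qHTS in HEPG2 carrying a CAGA-GFP Smad reporter; compounds added before 500 pg/mL final TGF-beta, 18 h incubation at 37 degrees C, GFP fluorescence quantified per cell by imaging cytometry.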
HepG2 tox-1: kills HepG2 cells in TGF-b inhibitor counter-screen; 410,000 compounds, 0.76% hits; HepG2 CAGA-GFP viability, ATP luminescence, 18 h; Potency, µM (highest dose often 46.1 µM), for the others: at the highest dose activity change, negative = cytotoxicity, hits mostly cytotoxic; AID 588856; also: potency is read from the fitted curve at half-maximal effect
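HepG2 CAGA-GFP cells (1000/well, DMEM with 1% FBS) received compound, then TGF-beta at 500 pg/mL final, and were incubated 18 hours at 37 degrees C. Viability was read by CellTiter-Glo luminescence. Media-only wells were set as complete cell-killing and DMSO as no toxicity.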
TGFb confirm: TGF-b pathway inhibition, cherry-pick retest; AID 720534; shares compounds with TGFb inhibitor; HepG2 CAGA-GFP TGF-b reporter, GFP fluorescence, 18 h; cells stimulated with TGF-beta, 500 pg/mL; Potency, µM (titrated, usually from 46.1 µM), for the others: top-dose activity, negative = inhibition, hits mostly inhibitors; 1,600 compounds, 63% hits; also: potency is read from the fitted curve at half-maximal effect; % is scaled to controls: 0 for no effect and ±100 for the full control effect; nearly all actives have a fitted effect of over 65% in size
HepG2 tox-2: counter-screen for TGF-b inhibitors: cytotoxicity in HepG2 cells | shares compounds with TGFb inhibitor | HepG2 CAGA-GFP viability, ATP luminescence, 18 h; cells stimulated with TGF-beta, 500 pg/mL | Potency, µM (highest dose often 46.1 µM), for the others: top-dose activity, negative = cytotoxicity, most hits filed as inhibitors | AID 720535 | 1,600 compounds, 27% hits; also: potency is read from the fitted curve at half-maximal effect; % is scaled to controls: 0 for no effect and ±100 for the full control effect; nearly all actives have a fitted effect of over 70% in size
CCL64 TGFb inh: orthogonal confirmation of TGF-b inhibitors in CCL64 cells. CCL64 CAGA-GFP reporter, TGF-b stimulated, GFP fluorescence, 18 h. Potency, µM (top dose mostly 46.1 µM), for the others: top-dose activity, negative = inhibition, hits mostly inhibitors. shares compounds with TGFb inhibitor. 1,600 compounds, 41% hits; also: potency is read from the fitted curve at half-maximal effect; nearly all actives have a fitted effect of over 65% in size
TGFb COP inh: TGF-b inhibition validated with COP promoter | HepG2 COP-GFP TGF-b reporter, GFP fluorescence, 18 h; cells stimulated by added recombinant TGF-beta | Potency, µM (series often up to 46.1 µM), for the others: top-dose activity, negative = inhibition, usual class: inhibitors | 1,600 compounds, 3% hits | shares compounds with TGFb inhibitor | AID 720537; also: potency is read from the fitted curve at half-maximal effect; nearly all actives have a fitted effect of over 70% in size
Numbers without * were called inactive; ? = inconclusive; . = not tested or not shown; ! = a repeat was not active; [ ] = another dose, or the depositor's remark. A selection: hits, their analogues and other compounds. The true share with any hit is near 19%. Unless noted, calls follow the shape of the dose curve; as a rule, active = well fitted curve in the direction sought with a large enough effect; inconclusive = small, poorly fitted or top-dose-only effect, or another doubt; inactive = no such curve, though single readings can be large; an effect the other way counts as inactive or inconclusive.

SMILES	TDP1 cell CPT	TDP1 cell noCPT	IL1B secr inh	TDP1 inh	TGFb inhibitor	HepG2 tox-1	TGFb confirm	HepG2 tox-2	CCL64 TGFb inh	TGFb COP inh
COc1ccc(-c2cccc(-c3cc(=O)oc4cc(OC)cc(OC)c34)c2)cc1	1.3µM*	0.65µM*	78	1%[56.1 µM]	1.4µM*	3%	1.6µM*	-1%	1.5µM*	-25%
O=C(N/N=C/c1ccc(F)cc1)c1cc(-c2ccccn2)nc2ccccc12	?	-19%	18	-4%	3%	-2%	.	.	.	.
COc1cccc(C2=NOC(C(=O)NC(C)(C)C)C2)c1 (centres undefined)	-3%	0%	-10	-2%	-1%	2%	.	.	.	.
CC(=Nc1ccccc1)C1=C(O)C(Cc2ccccc2)NC1=O (centres undefined)	0.012µM*	0.0058µM*	24	.	?	1%	?	-7%	3.3µM*	-17%
COc1cc(OC)cc(C(=O)N[C@H](C(=O)Nc2nnc(C3CC3)s2)C(C)C)c1	-10%	4%	-1	5%	6%	-1%	.	.	.	.
CC(=O)c1ccc(NC(=O)COC(=O)c2c3c(nc4ccccc24)/C(=C\c2cccs2)CCC3)cc1	13µM*	16µM*	-51*	0%	1.8µM*	-37%	6.5µM*	?	1.5µM*	27%
C/C(=N\NC(=O)COc1ccccc1-c1ccccc1)c1ccccn1	2.6µM*	2.6µM*	-7	6%	11µM*	-18%	9.2µM*	?	?	-8%
COc1ccc2nc(NC(=O)c3ccc([N+](=O)[O-])o3)sc2c1	23µM*	13µM*	-88*	.	8.9µM*	-29%	2.3µM*	21µM*	12µM*	22%
Cc1ccc(Cc2c(-c3cccc(Cl)c3)nc3ccc(C)cn23)cc1	?	16µM*	-8	.	10µM*	-10%	18µM*	?	?	55%
COc1ccc(CNC(=O)[C@@H]2CC=C[C@@H]3CCN(Cc4ccc(Cl)c(Cl)c4)C(=O)[C@@H]32)cc1	23µM*	11µM*	0	.	16µM*	-13%	21µM*	?	?	30%
Cc1nc2ccn(Cc3cccnc3)c(=O)c2cc1C(=O)N1CCN(c2ccccc2)CC1	-1%	-1%	.	5%	-28%	-1%	.	.	.	.
CCC(C)Sc1cccc(-c2nc3cc(C)ccn3c2NC2CCCCC2)c1 (centres undefined)	16µM*	15µM*	-82*!	1%	11µM*	-29%	?	?	18µM*	40%
O=C1N[C@@H](c2ccccc2)COC(=O)[C@@H](Cc2ccc(F)cc2)C/C=C\C[C@@H]1CC(=O)N(CCO)Cc1ccccc1	15µM*	13µM*	-18	1%	13µM*	-4%	16µM*	?	?	45%
CCOc1ccc(C(CN2CCOCC2)C(C)=O)cc1OC (centres undefined)	4.1µM*	4.1µM*	-117*	.	2.5µM*	-102%	?	16µM*	16µM*	?
CCC(C)(C)NC(=O)/C=C/c1ccc(OC)c(S(=O)(=O)N2CCOCC2)c1	-24%	?	0	6%	-4%	-4%	.	.	.	.
C[C@H]1Cc2c(-c3ccccc3)nc3c(c2CO1)CN(C(=O)C1CCCCC1)CC3	.	.	.	7%[12.3 µM]	.	.	.	.	.	.
COC(=O)[C@@H]1C[C@H]1[C@@H](NC(=O)c1ccc(Br)cc1)c1ccccc1	.	.	.	3%	.	.	.	.	.	.
CN(C(=O)c1ccc(NC(=O)Cc2cccc(NC(=O)C3CCN(C(=O)CCc4ccccc4)CC3)c2)cc1)C1CCCC1	?	?	-5	6%	13µM*	-10%	?	-2%	13%	7%
Brc1cccc(-c2nc3ccc(Br)cn3c2Cc2ccsc2)c1	9%	-18%	79	.	11µM*	-7%	23µM*	?	?	-5%
CC(=O)c1ccc(NC(=O)c2ccc3c(=O)n4c(nc3c2)CCCCC4)cc1	?	?	-13	2%	-16%	-18%	.	.	.	.
CCOc1ccc(CCNC(=O)C2Cc3ccccc3N2C(=O)CC)cc1 (centres undefined)	-27%	-23%	.	1%	-1%	0%	.	.	.	.
COc1ccc(C(=C2C(=O)Nc3ccccc32)c2ccc(OC)cc2)cc1	.	.	.	23%	.	.	.	.	.	.
OCC1OC(n2ccc3c2ncn2ncnc32)C(O)C1O (centres undefined)	0.37µM*	0.46µM*	66	.	5µM*	-64%	1.8µM*	0.52µM*	5%	24%
CS(=O)(=O)N1CCC[C@@]2(CCN(Cc3nccs3)C2)C1	10%	-6%	.	.	.	.	.	.	.	.
O=C(COC(=O)c1ccccc1OCCOc1ccccc1)Nc1ccccc1Br	-12%	-20%	.	.	6%	2%	.	.	.	.
O=C(CSc1nnc(NC(=O)NC2CCCCC2)s1)Nc1ccccc1F	?	?	.	5%	?	-20%	.	.	.	.
CN(C)S(=O)(=O)c1ccc(Cl)c(NC(=O)CN2CCCCCC2)c1	8%	?	15	2%	2%	13%	.	.	.	.
